Assay outcomes as filed in PubChem BioAssay.
Compounds with a hit are over-represented: about 4.6% of the library has one in this group of screens.
PfHsp90 set2 – growth inhibition of PfHsp90-expressing yeast, primary screen, antimalarial PfHsp90 inhibitor project, S. cerevisiae, BacTiter-Glo luminescence, single point, set 2; BacTiter-Glo ATP, 48 h; yeast lacking PDR1 and PDR3 efflux regulators; inhibition, % at 9.4 µM; 310,000 tested, 0.32% active;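 active = every replicate shows inhibition above about 80%, whatever the replicate mean, limit read from the data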;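 note: 0% = DMSO neutral controls and 100% = 20 µM radicicol positive controls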
SKKanGAS inh – S. pyogenes SKKanGAS growth inhibitors in kanamycin, primary screen, streptokinase expression inhibitor project, SKKanGAS strain, BacTiter-Glo luminescence | 6 h | inhibition, % at 7.5 µM | 300,000 tested, 1.3% active | AID 1662, 2009;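 active = mean replicate score, as percent of positive control median, at least 50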;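 note: strain carries kanamycin resistance gene driven by streptokinase promoter and grows in 40 µg/ml kanamycin; loss of luminescence reflects streptokinase promoter inhibition or plain growth inhibition; 0% = median of DMSO wells and 100% = positive control at its reference dose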
tim23-1 inh – growth inhibitors of tim23-1 mutant yeast, primary screen, luminescence, uHTS; S. cerevisiae tim23-1 growth, BacTiter-Glo luminescence, 24 h; inhibition, % at 20 µM; 330,000 tested, 1.3% active; AID 463212, 2010;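 active = growth inhibition of the mutant yeast at or above 50%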;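 note: temperature-sensitive mutant grown at 25 °C; plate controls were DMSO-treated mutant yeast for no effect and medium wells lacking yeast for full effect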
TIM10 inh – growth inhibitors of isogenic TIM10 control yeast, primary screen, counter-screen for tim10-1 yeast inhibitor project, luminescence, uHTS. inhibition, % at 10 µM. 330,000 tested, 1.4% active. S. cerevisiae TIM10 strain growth, BacTiter-Glo luminescence, 24 h;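 active = inhibition of 40% or more at the single tested concentration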;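 note: wild-type TIM10 isogenic control strain grown at permissive 25 °C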
tim10-1 inh – growth inhibitors of tim10-1 mutant yeast, primary screen, luminescence, uHTS; inhibition, % at 20 µM; S. cerevisiae tim10-1 ts strain growth, BacTiter-Glo, 24 h; 330,000 tested, 2.2% active; AID 463190, 2010;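 active = inhibition of at least 40%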;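 note: mutant grown at 25 °C; 0% = DMSO wells with yeast and 100% = wells holding no yeast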
NLRP3 yeast inh – NALP3 inflammasome inhibitors in reconstituted yeast, primary screen, luminescence, uHTS; 330,000 tested, 0.39% active; inhibition, % at 10 µM; Yeast reconstituted NLRP3/ASC/caspase-1, beta-gal luminescence, 24 h;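 active = inhibition of 50% or more; inactive = inhibition below 50%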;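 note: plate controls were induced DMSO wells for no effect and uninduced yeast grown without galactose for full effect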
tim10-1 confirm – growth inhibitors of tim10-1 mutant yeast, confirmation, single concentration, luminescence, S. cerevisiae; shares compounds with tim10-1 inh; S. cerevisiae tim10-1 ts strain growth, BacTiter-Glo, 24 h; inhibition, % at 20 µM; 7,400 tested, 56% active;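 active = inhibition of yeast growth at or above a set limit in either of two repeat tests at 20 µM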;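 note: tim10-1 mutant grown at permissive 25 °C to find synthetic lethal compounds; 0% = DMSO yeast wells and 100% = medium wells without yeast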
tim10 confirm – growth inhibitors of wild-type TIM10 yeast, confirmation, counter-screen for tim10-1 synthetic lethality project, single concentration, luminescence, S. cerevisiae | shares compounds with TIM10 inh | S. cerevisiae tim10 strain growth, BacTiter-Glo luminescence, 24 h | inhibition, % at 10 µM | 4,600 tested, 63% active | AID 463215, 2010;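 active = inhibition of yeast growth at or above a set limit in either of two replicates at 10 µM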;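 note: this counterscreen used the strain with wild-type TIM10; 0% = yeast with DMSO and 100% = medium wells lacking yeast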
The depositor's hits bear a star.

Results for O=[N+]([O-])CC(c1ccc(F)cc1)c1c[nH]c2ccccc12 (stereo not drawn) ?
PfHsp90 set2: -75.0; SKKanGAS inh: 3.0; tim23-1 inh: 43.9; TIM10 inh: 43.5*; tim10-1 inh: 50.9*; NLRP3 yeast inh: -7.6; tim10-1 confirm: 66.3*; tim10 confirm: 59.5*

What do the screens show for `Nc1nc(CCl)nc(Nc2ccccc2)n1`?
PfHsp90 set2: 10.2; SKKanGAS inh: 2.4; tim23-1 inh: 12.8; TIM10 inh: 15.3; tim10-1 inh: 26.1; NLRP3 yeast inh: -3.2

What do the screens show for `COC(=O)c1cc(N2C(=O)C3C(C2=O)C2(C)C=CC3(C)O2)ccc1Cl` (stereo not drawn)?
SKKanGAS inh: -6.7; tim23-1 inh: 18.0; TIM10 inh: 82.7*; tim10-1 inh: 53.3*; NLRP3 yeast inh: -12.6; tim10-1 confirm: 75.5*; tim10 confirm: 89.7*

What do the screens show for `FC(F)(F)c1cccc(Cc2noc(CN3CCC(c4ccncc4)CC3)n2)c1`?
PfHsp90 set2: -5.2; SKKanGAS inh: -1.1; tim23-1 inh: 44.8; TIM10 inh: 42.1*; tim10-1 inh: 44.2*; NLRP3 yeast inh: 10.2; tim10-1 confirm: 41.5*; tim10 confirm: 43.3*

What do the screens show for `Cc1c(/C=N/NC(=O)c2sc3ccccc3c2Cl)cnn1C`?
PfHsp90 set2: -12.5; SKKanGAS inh: -5.9; tim23-1 inh: 11.3; TIM10 inh: 43.3*; tim10-1 inh: 52.7*; NLRP3 yeast inh: 4.6; tim10-1 confirm: 34.0*; tim10 confirm: 50.2*

Results for Cc1ccc(S(=O)(=O)N2CCC(C(=O)Nc3ccc(N4CCOCC4)cc3)CC2)cc1C ?
tim23-1 inh: -9.3; TIM10 inh: -9.8; tim10-1 inh: -11.3; NLRP3 yeast inh: 13.7

Results for CC1CCN(S(=O)(=O)c2cc(Br)cc(C(=O)NC3=NCCS3)c2)CC1 ?
PfHsp90 set2: 2.9; SKKanGAS inh: 4.2; tim23-1 inh: 33.6; TIM10 inh: 41.4*; tim10-1 inh: 45.7*; NLRP3 yeast inh: -2.1; tim10-1 confirm: 31.8*; tim10 confirm: 39.8*

How did Cc1occc1C(=O)N/N=C/c1ccc(OCc2ccccc2)cc1 do in these assays?
PfHsp90 set2: 7.5; SKKanGAS inh: 1.1; tim23-1 inh: 17.1; TIM10 inh: 5.2; tim10-1 inh: -9.8; NLRP3 yeast inh: 17.4

How did O=C(NC12CC3CC(CC(C3)C1)C2)c1ccc(Br)o1 do in these assays?
PfHsp90 set2: 13.1; SKKanGAS inh: 2.3; tim23-1 inh: 25.3; TIM10 inh: 35.3; tim10-1 inh: 24.4; NLRP3 yeast inh: -2.9

What do the screens show for `C=CCOc1ccc(C(=O)Nc2ccccc2C(=O)NCc2cccnc2)cc1`?
PfHsp90 set2: -26.6; SKKanGAS inh: 0.3; tim23-1 inh: 16.1; TIM10 inh: 19.5; tim10-1 inh: 13.8; NLRP3 yeast inh: 14.9

How did COc1ccc(C(=O)NC(=S)Nc2cccc3cc(O)ccc23)cc1OC do in these assays?
PfHsp90 set2: -54.7; SKKanGAS inh: 3.7; tim23-1 inh: 21.5; TIM10 inh: 24.4; tim10-1 inh: 25.7; NLRP3 yeast inh: 17.5

How did CCS(=O)(=O)c1ccc2oc(Nc3cc(C)cc(C)c3)nc2c1 do in these assays?
PfHsp90 set2: -13.7; SKKanGAS inh: -13.6; tim23-1 inh: 42.8; TIM10 inh: 43.5*; tim10-1 inh: 47.1*; NLRP3 yeast inh: -43.3; tim10-1 confirm: 36.6*; tim10 confirm: 37.1*

What do the screens show for `COc1ccc(S(=O)(=O)N(C)C[C@H]2Oc3c(NC(=O)NC4CCCCC4)cccc3C(=O)N([C@H](C)CO)C[C@@H]2C)cc1`?
PfHsp90 set2: -9.0; tim23-1 inh: -4.0; TIM10 inh: 8.1; tim10-1 inh: 8.5; NLRP3 yeast inh: 6.7

What do the screens show for `c1ccc(Nc2cc(-c3ccccc3)nc3ncnn23)cc1`?
PfHsp90 set2: 17.4; SKKanGAS inh: -3.4; tim23-1 inh: 34.6; TIM10 inh: 56.7*; tim10-1 inh: 48.0*; NLRP3 yeast inh: 14.0; tim10-1 confirm: 42.7*; tim10 confirm: 48.3*

Results for CN(C)CCn1nnc2c(=O)oc3ccccc3c21 ?
PfHsp90 set2: 12.0; tim23-1 inh: -4.3; TIM10 inh: 3.1; tim10-1 inh: 1.2; NLRP3 yeast inh: -2.1

How did COc1ccc2c(c1)C(=O)N1[C@H]3c4cc(OC)ccc4OC[C@@H]3[C@H](c3ccccc3)[C@]1(C)C(=O)N2 do in these assays?
PfHsp90 set2: -36.4; tim23-1 inh: 6.5; TIM10 inh: -4.5; tim10-1 inh: 25.1; NLRP3 yeast inh: 12.3

How did COc1cccc(Nc2nc(-c3cccs3)nc3ccccc23)c1 do in these assays?
PfHsp90 set2: -16.1; SKKanGAS inh: 2.8; tim23-1 inh: 33.8; TIM10 inh: 48.5*; tim10-1 inh: 52.5*; NLRP3 yeast inh: 11.0; tim10-1 confirm: 35.6*; tim10 confirm: 45.2*

What do the screens show for `CC(C)C(=O)N1CCN(c2ccccc2NC(=S)NC(=O)Cc2ccccc2)CC1`?
PfHsp90 set2: -69.4; SKKanGAS inh: 17.4; tim23-1 inh: 13.6; TIM10 inh: 9.9; tim10-1 inh: 10.8; NLRP3 yeast inh: 18.2

Results for O=C(CCCCl)NC(=S)Nc1cc(C(F)(F)F)ccc1N1CCOCC1 ?
PfHsp90 set2: -20.7; SKKanGAS inh: -21.0; tim23-1 inh: 48.0; TIM10 inh: 57.5*; tim10-1 inh: 53.5*; NLRP3 yeast inh: 3.8; tim10-1 confirm: 48.0*; tim10 confirm: 49.5*

What do the screens show for `CCCN(C(=O)CSCC(=O)Nc1ccc(OC)cc1)c1c(N)n(Cc2ccccc2)c(=O)[nH]c1=O`?
PfHsp90 set2: 5.1; SKKanGAS inh: -9.3; tim23-1 inh: -3.0; TIM10 inh: 3.3; tim10-1 inh: -1.3; NLRP3 yeast inh: 11.2

What do the screens show for `Cc1ccccc1NC1=NC(=S)N(c2ccccc2)C12CCCCC2`?
PfHsp90 set2: -26.1; SKKanGAS inh: -0.8; tim23-1 inh: 49.6; TIM10 inh: 50.2*; tim10-1 inh: 53.9*; NLRP3 yeast inh: 9.1; tim10-1 confirm: 46.5*; tim10 confirm: -38.6

How did COc1cc(/C=C2\SC(=S)N(Nc3ncc(C(F)(F)F)cc3Cl)C2=O)ccc1O do in these assays?
PfHsp90 set2: 106.2*; SKKanGAS inh: 21.7; tim23-1 inh: 39.5; TIM10 inh: 50.6*; tim10-1 inh: 47.5*; NLRP3 yeast inh: 7.4; tim10-1 confirm: 28.4; tim10 confirm: 41.5*
